This note sets out measurements from PubChem BioAssay (EPA / NIEHS).

Calls of active or inactive are those of the source. Rule for the calls: active = hit-call score of the fitted dose curve at least 0.9, where 1 is the maximum; inactive = score below 0.9.

Read-out in test [1]: C-C motif chemokine 2 (Homo sapiens) (UniProt P13500)
Put plainly: BSK_KF3CT_MCP1: BioMAP Diversity Plus: KF3CT Assay for Monocyte Chemoattractant Protein 1 (MCP1/CCL2) Biomarker Activity (AID 2283073). The note with it: primary human keratinocytes with fibroblasts; actives raise or lower the signal. The procedure, abridged:
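KF3CT skin co-culture (keratinocytes/foreskin fibroblasts), 24 h post-dose; MCP-1 by ELISA; gain/loss of signal fit bidirectionally vs DMSO baseline.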

Read-out in test [2]: urokinase plasminogen activator (uPA), PLAU (gene 5328)
Put plainly: BSK_KF3CT_uPA: BioMAP Diversity Plus: KF3CT Assay for urokinase plasminogen activator (uPA) Biomarker Activity (AID 2283075). The conditions noted are these: primary human keratinocytes with fibroblasts; actives raise or lower the signal. In outline:
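Human keratinocyte plus foreskin fibroblast primary co-culture exposed to chemical for 24 h. uPA levels were quantified by ELISA, and activity was fitted bidirectionally against a DMSO negative-control baseline.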

Read-out in test [3]: CD40, CD40 (gene 958)
Put plainly: BSK_LPS_CD40: BioMAP Diversity Plus: LPS Assay for CD40 Biomarker Activity (AID 2283076). The conditions noted are these: primary human HUVEC with PBMC; actives raise or lower the signal. The procedure, abridged: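 ELISA readout of CD40 in HUVEC/PBMC co-culture (BSK_LPS system), 24 h post-dosing; bidirectional curve fit, DMSO baseline; parallel SRB total-protein staining for cytotoxicity.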

Read-out in test [4]: E-selectin (Homo sapiens) (UniProt P16581)
As to the kind of experiment: BSK_LPS_Eselectin: BioMAP Diversity Plus: LPS Assay for Eselectin Biomarker Activity (AID 2283077). The conditions noted are these: primary human HUVEC with PBMC; actives raise or lower the signal. The procedure, abridged: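 ELISA readout of E-selectin, 24 h post-dose, HUVEC + PBMC co-culture (LPS system). Gain or loss of signal vs DMSO baseline, bidirectional fit.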

Read-out in test [5]: Interleukin-8 (IL8), CXCL8 (gene 3576)
Put plainly: BSK_LPS_IL8: BioMAP Diversity Plus: LPS Assay for Interleukin-8 (IL8) Biomarker Activity (AID 2283078). The conditions noted are these: primary human HUVEC with PBMC; actives raise or lower the signal. In outline:
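HUVEC + PBMC co-culture, LPS-activated; test chemicals dosed, IL-8 read by ELISA at 24 h. Bidirectional curve fit vs DMSO baseline (gain or loss of signal).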

Test [6] in a line: BSK_LPS_SRB: Viability Assessment in the BioMAP Diversity Plus: LPS Assay (AID 2283079).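 Note: total protein by sulforhodamine B absorbance as a cytotoxicity measure; measured one day after compound addition; fitted in both directions against DMSO so loss or gain of signal counts.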 The note with it: primary human HUVEC with PBMC. In outline: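 HUVEC + PBMC co-culture, LPS-stimulated; compound 24 h. 10% TCA fix, 0.1% SRB stain, A560. Bidirectional fit vs DMSO.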
Read-out in test [7]: Interleukin-1 alpha (IL1a), IL1A (gene 3552)
Put plainly: BSK_LPS_IL1a: BioMAP Diversity Plus: LPS Assay for Interleukin-1 alpha (IL1a) Biomarker Activity (AID 2283080). The note with it: primary human HUVEC with PBMC; actives raise or lower the signal. In outline: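 HUVEC/PBMC co-culture, LPS system; 24 h after dosing; IL-1a by ELISA; gain or loss of signal fitted bidirectionally vs DMSO baseline.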

Read-out in test [8]: Monocyte Chemoattractant Protein-1 (MCP1), CCL2 (gene 6347)
As to the kind of experiment: BSK_LPS_MCP1: BioMAP Diversity Plus: LPS Assay for Monocyte Chemoattractant Protein-1 (MCP1) Biomarker Activity (AID 2283081). The note with it: primary human HUVEC with PBMC; actives raise or lower the signal. In outline: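 ELISA read-out of MCP-1 after 24 h chemical dosing of a human umbilical vein endothelial cell/peripheral blood mononuclear cell co-culture stimulated with LPS. Gain or loss of signal fitted relative to DMSO controls.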

A short description of test [9]: BSK_LPS_PGE2: BioMAP Diversity Plus: LPS Assay for Prostaglandin E2 (PGE2) Biomarker Activity (AID 2283082). The note with it: primary human HUVEC with PBMC; actives raise or lower the signal. The procedure, abridged:
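HUVEC plus human PBMC co-culture stimulated with LPS; secreted PGE2 quantified by ELISA 24 h after chemical dosing. Activity fitted bidirectionally against DMSO baseline; parallel SRB staining (0.1% SRB after 10% TCA fixation, 560 nm) flags overt cytotoxicity.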

Read-out in test [10]: Macrophage colony-stimulating factor (MCSF), CSF1 (gene 1435)
Put plainly: BSK_LPS_MCSF: BioMAP Diversity Plus: LPS Assay for Macrophage colony-stimulating factor (MCSF) Biomarker Activity (AID 2283083). The note with it: primary human HUVEC with PBMC; actives raise or lower the signal. The procedure, abridged: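 HUVEC + PBMC co-culture (human primary), 24 h post-dose; M-CSF by ELISA; gain/loss of signal fitted bidirectionally vs DMSO baseline.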

Read-out in test [11]: Tissue Factor, F3 (gene 2152)
Put plainly: BSK_LPS_TissueFactor: BioMAP Diversity Plus: LPS Assay for Tissue Factor Biomarker Activity (AID 2283084). The note with it: primary human HUVEC with PBMC; actives raise or lower the signal. In outline: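 HUVEC/PBMC co-culture, LPS-activated; CD142 ELISA read 24 h post-dose; bidirectional curve fit vs DMSO negative control.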

Read-out in test [12]: Tumor necrosis factor (Homo sapiens) (UniProt P01375)
As to the kind of experiment: BSK_LPS_TNFa: BioMAP Diversity Plus: LPS Assay for Tumour Necrosis Factor alpha (TNFa) Biomarker Activity (AID 2283085). The note with it: primary human HUVEC with PBMC; actives raise or lower the signal. The procedure, abridged: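 Human umbilical vein endothelial cells co-cultured with PBMC and stimulated with LPS. TNFa was measured by ELISA 24 h after chemical dosing, fitted bidirectionally relative to DMSO.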

Read-out in test [13]: Vascular cell adhesion molecule 1 (VCAM1), VCAM1 (gene 7412)
Put plainly: BSK_LPS_VCAM1: BioMAP Diversity Plus: LPS Assay for Vascular cell adhesion molecule 1 (VCAM1) Biomarker Activity (AID 2283086). The note with it: primary human HUVEC with PBMC; actives raise or lower the signal. The procedure, abridged:
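Human umbilical vein endothelial cells co-cultured with PBMC and stimulated with LPS; VCAM-1 measured by ELISA 24 h after dosing. Bidirectional curve fitting against DMSO baseline; cytotoxicity tracked in parallel by SRB total-protein staining.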

Read-out in test [14]: CD38, CD38 (gene 952)
As to the kind of experiment: BSK_SAg_CD38: BioMAP Diversity Plus: SAg Assay for CD38 Biomarker Activity (AID 2283087). The conditions noted are these: primary human HUVEC with PBMC; actives raise or lower the signal. The procedure, abridged:
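Human HUVEC plus PBMC co-culture stimulated with superantigen; CD38 measured by ELISA 24 h after chemical dosing. Fluorescence read-out, bidirectional fit against DMSO; cytotoxicity tracked in parallel by SRB and Alamar Blue.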

Read-out in test [15]: CD40, CD40 (gene 958)
Put plainly: BSK_SAg_CD40: BioMAP Diversity Plus: SAg Assay for CD40 Biomarker Activity (AID 2283088). The note with it: primary human HUVEC with PBMC; actives raise or lower the signal. In outline:
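HUVEC/PBMC co-culture, 24 h post-dose; CD40 by ELISA, fluorescence intensity; bidirectional fit vs DMSO negative control.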

Read-out in test [16]: CD69, CD69 (gene 969)
Put plainly: BSK_SAg_CD69: BioMAP Diversity Plus: SAg Assay for CD69 Biomarker Activity (AID 2283089).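 For AC50: cell surface CD69 protein quantified by ELISA with fluorescence detection.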 The note with it: primary human HUVEC with PBMC; actives raise or lower the signal. In outline: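 Values derive from bidirectional fitting relative to DMSO vehicle. Cells: umbilical vein endothelium plus peripheral blood mononuclear cells, treated 24 h before fluorescent ELISA for CD69.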

Read-out in test [17]: Monocyte Chemoattractant Protein-1 (MCP1), CCL2 (gene 6347)
As to the kind of experiment: BSK_SAg_MCP1: BioMAP Diversity Plus: SAg Assay for Monocyte Chemoattractant Protein-1 (MCP1) Biomarker Activity (AID 2283090). The conditions noted are these: primary human HUVEC with PBMC; actives raise or lower the signal. In outline: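 MCP-1 levels in the endothelial–PBMC SAg co-culture were quantified by ELISA at 24 h post-dosing; both increases and decreases versus DMSO scored. Cytotoxicity monitored by SRB total protein in parallel cultures.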

Read-out in test [18]: E-selectin (Homo sapiens) (UniProt P16581)
As to the kind of experiment: BSK_SAg_Eselectin: BioMAP Diversity Plus: SAg Assay for Eselectin Biomarker Activity (AID 2283091). The conditions noted are these: primary human HUVEC with PBMC; actives raise or lower the signal. In outline: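 E-selectin ELISA readout at 24 h post-dosing in human umbilical vein endothelial cell/PBMC co-culture; gain or loss of signal fitted relative to DMSO baseline.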

Read-out in test [19]: Monokine induced gamma interferon (MIG), CXCL9 (gene 4283)
As to the kind of experiment: BSK_SAg_MIG: BioMAP Diversity Plus: SAg Assay for Monokine induced gamma interferon (MIG) Biomarker Activity (AID 2283092). The note with it: primary human HUVEC with PBMC; actives raise or lower the signal. The procedure, abridged: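 Values reflect bidirectional fitting of ELISA-measured MIG against DMSO vehicle, taken 24 h after dosing of a co-culture of human umbilical vein endothelial cells and peripheral blood mononuclear cells.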

E-selectin (Homo sapiens), sequence (P16581 whole entry, looked up): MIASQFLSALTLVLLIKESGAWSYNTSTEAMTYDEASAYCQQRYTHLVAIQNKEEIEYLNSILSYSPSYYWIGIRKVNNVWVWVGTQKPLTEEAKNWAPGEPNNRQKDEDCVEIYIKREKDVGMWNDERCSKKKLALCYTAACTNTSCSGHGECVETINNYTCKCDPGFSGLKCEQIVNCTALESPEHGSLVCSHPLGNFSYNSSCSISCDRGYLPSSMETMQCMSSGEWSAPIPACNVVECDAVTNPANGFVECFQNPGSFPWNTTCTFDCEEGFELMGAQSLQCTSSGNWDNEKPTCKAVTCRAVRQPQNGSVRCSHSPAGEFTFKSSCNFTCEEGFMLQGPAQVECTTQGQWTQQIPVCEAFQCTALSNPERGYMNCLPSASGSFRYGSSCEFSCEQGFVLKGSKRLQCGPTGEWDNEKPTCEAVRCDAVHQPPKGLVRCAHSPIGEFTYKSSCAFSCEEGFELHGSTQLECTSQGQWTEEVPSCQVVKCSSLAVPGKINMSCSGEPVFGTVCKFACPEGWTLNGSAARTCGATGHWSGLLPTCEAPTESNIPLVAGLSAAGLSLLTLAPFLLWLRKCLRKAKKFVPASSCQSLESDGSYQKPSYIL
Tumor necrosis factor (Homo sapiens), sequence (P01375 whole entry, looked up): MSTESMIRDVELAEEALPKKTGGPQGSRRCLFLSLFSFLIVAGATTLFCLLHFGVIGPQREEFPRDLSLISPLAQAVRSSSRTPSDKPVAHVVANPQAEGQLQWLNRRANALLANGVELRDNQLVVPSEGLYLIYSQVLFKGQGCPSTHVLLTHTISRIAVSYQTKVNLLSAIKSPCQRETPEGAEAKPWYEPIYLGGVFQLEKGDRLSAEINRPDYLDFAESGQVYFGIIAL

Take `CCCCC(CC)COC(=O)/C=C\C(=O)OCC(CC)CCCC` (configuration not stated): the result in [1], in test [2], in test [3], in test [4], in [5] and in test [6] was inactive. Besides, the result in test [7], in test [8], in test [9], in test [10], in [11] and in test [12] was inactive. The outcome in test [14], in test [15], in [16], in [17], in test [18] and in test [19] was inactive. Moreover, the half-maximal activity concentration (AC50) (usually the midpoint of the concentration-response curve, whichever way the signal moves) in test [13] is 11.9 µM (active).

`CC(C)(COC(=O)c1ccccc1)COC(=O)c1ccccc1`: the outcome in test [1], in test [2], in [4], in [5], in test [7] and in [8] was inactive. In addition, the result in test [9], in [11], in test [12], in test [14], in test [17] and in test [19] was inactive. Besides, the AC50 was 32 µM (active) in test [3]; 31.3 µM (active) in test [6]; 30.9 µM (active) in test [10]; 26.2 µM (active) in test [13]; 32.3 µM (active) in [15]; 31.7 µM (active) in [16]. Besides, in test [18], the half-maximal activity concentration (AC50) is 28.8 µM (active).

On to `Nc1cc([N+](=O)[O-])ccc1Cl`, for which the outcome in [1], in test [2], in [3], in [4], in [5] and in [6] was inactive. In addition, the outcome in test [7], in [8], in test [9], in test [10], in test [11] and in [12] was inactive. The result in test [13], in [14], in test [15], in test [16], in test [17] and in test [18] was inactive. Further, the result in test [19] was inactive.
